From PubChem BioAssay (NCI)
The panel holds about 79,000 compounds, 15% with a hit somewhere; the sample as a whole holds those more often. Unmarked numbers belong to inactive results. The source made the active and inactive calls. Rule as the data show it: active = growth inhibition above about 70%; inactive = the rest.

Tests used:
[1] = NCI Yeast Anticancer Drug Screen. Data for the rad52 strain (AID 147);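 also: 0% = growth of vehicle-treated control cultures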; settings: S. cerevisiae rad52 mutant growth inhibition, stronger effect = higher value
Method in brief: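 Here a repair-compromised yeast strain receives each compound; its growth is then quantified and normalised to vehicle-only controls.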

[2] = NCI Yeast Anticancer Drug Screen. Data for the wt1 strain (AID 149);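 also: 0% = growth of vehicle-treated wt1 cultures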; settings: S. cerevisiae wt1 strain (SPY 50644) growth inhibition, stronger effect = higher value
Method in brief: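 Compounds are added to wt1 yeast cultures. Growth is then measured. Inhibition is expressed relative to vehicle-treated controls.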

[3] = NCI Yeast Anticancer Drug Screen. Data for the rad50EPP+ strain (AID 151);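 also: 0% = growth of vehicle-treated control cultures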; settings: S. cerevisiae rad50 mutant strain, stronger effect = higher value
Method in brief: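 Read-out is yeast growth inhibition relative to vehicle; cells used were the rad50EPP+ strain.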

[4] = NCI Yeast Anticancer Drug Screen. Data for the mgt1 strain (AID 153); settings: S. cerevisiae mgt1 mutant growth inhibition, stronger effect = higher value
Method in brief: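 Measured: inhibition of mgt1 yeast growth by compound, normalized to vehicle-treated cultures.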

[5] = NCI Yeast Anticancer Drug Screen. Data for the rad50 strain (AID 155);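 also: 0% = growth of vehicle-only cultures of the same strain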; settings: S. cerevisiae rad50 strain growth inhibition, stronger effect = higher value
Method in brief: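 Inhibition values express reduced yeast growth in compound-treated cultures relative to vehicle-treated controls.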

[6] = NCI Yeast Anticancer Drug Screen. Data for the mec2-1 strain (AID 157); settings: S. cerevisiae mec2-1 strain, stronger effect = higher value
Method in brief: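 Using mec2-1 yeast: add compound, measure growth, express inhibition versus vehicle-treated cultures.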

[7] = NCI Yeast Anticancer Drug Screen. Data for the rad14 strain (AID 159);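 also: 0% = growth of vehicle-treated control cultures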; settings: S. cerevisiae rad14 strain growth inhibition, stronger effect = higher value
Method in brief: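 A mutant yeast strain defective in DNA damage repair is treated with compound; inhibition of its growth is scored against untreated, vehicle-exposed cultures.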

[8] = NCI Yeast Anticancer Drug Screen. Data for the sgs1 mgt1 strain (AID 161);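 also: 0% = growth of cultures given vehicle only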; settings: S. cerevisiae sgs1 mgt1 strain, stronger effect = higher value
Method in brief: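 Compounds are added to genetically altered yeast, and growth is compared with cultures given vehicle alone to give percent inhibition.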

[9] = NCI Yeast Anticancer Drug Screen. Data for the CLN2oe strain (AID 163);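 also: 0% = growth of vehicle-only control cultures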; settings: S. cerevisiae CLN2oe strain, stronger effect = higher value
Method in brief: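 Whole-cell yeast growth assay. A strain engineered for altered cell-cycle control received compound, and inhibition relative to vehicle-treated cultures was recorded.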

[10] = NCI Yeast Anticancer Drug Screen. Data for the cln2 rad14 strain (AID 165);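 also: 0% = growth equal to vehicle treated cultures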; settings: S. cerevisiae cln2 rad14 strain, stronger effect = higher value
Method in brief: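 Yeast strain cln2 rad14, bearing defects in cell cycle control and DNA repair, serves as the test system; values reflect growth inhibition compared with vehicle.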

[11] = NCI Yeast Anticancer Drug Screen. Data for the bub3 strain (AID 167); settings: S. cerevisiae bub3 mutant strain, stronger effect = higher value
Method in brief: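 Steps: expose the mutant yeast strain to compound; grow alongside vehicle-treated cultures; measure growth; express inhibition against the vehicle cultures.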

[12] = NCI Yeast Anticancer Drug Screen. Data for the wt2 strain (AID 169);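 also: 0% = growth of vehicle-treated yeast cultures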; settings: S. cerevisiae wt2 strain growth inhibition, stronger effect = higher value
Method in brief: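 Treated yeast vs. vehicle-treated yeast: growth inhibition determined.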

[13] = NCI Yeast Anticancer Drug Screen. Data for the mlh1 strain (AID 171);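 also: 0% = growth of vehicle-treated control cultures of the same strain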; settings: S. cerevisiae mlh1 strain growth inhibition, stronger effect = higher value
Method in brief: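 A yeast strain with a defined genetic lesion serves as the test organism. Cultures receive compound or vehicle, and growth is measured.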

[14] = NCI Yeast Anticancer Drug Screen. Data for the mlh1 rad18 strain (AID 175); settings: S. cerevisiae mlh1 rad18 strain growth inhibition, stronger effect = higher value
Method in brief: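 Steps: expose repair-defective yeast to compound; measure growth; express inhibition against vehicle-treated controls.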

[15] = NCI Yeast Anticancer Drug Screen. Data for the rad18 strain (AID 177); settings: S. cerevisiae rad18 mutant growth inhibition, stronger effect = higher value
Method in brief: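 Measured value is growth inhibition of a yeast strain bearing a DNA repair alteration, referenced to vehicle-treated cells.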

[16] = at 5.0 µM (retest, dose inferred, filed as 0.5)
[17] = at 50.0 µM (retest, dose inferred, filed as 5.0)

## CCCCCCCCCCCCCCCCCCOCC(O)COP(=O)(O)OCC1OC(n2cc(F)c(=O)[nH]c2=O)CC1O (stereo not drawn)
[1]; at 1.2 µM
  growth inhibition: 15%
[1]; at 3.7 µM
  growth inhibition: 16%
[1]; at 11.0 µM
  growth inhibition: 61%
[1]; at 33.0 µM
  growth inhibition: 97% (active)
[1]; at 100.0 µM
  growth inhibition: 97% (active)
[2]; at 1.2 µM
  growth inhibition: 17%
[2]; at 3.7 µM
  growth inhibition: 4%
[2]; at 11.0 µM
  growth inhibition: -7%
[2]; at 33.0 µM
  growth inhibition: 16%
[2]; at 100.0 µM
  growth inhibition: 93% (active)
[3]; at 1.2 µM
  growth inhibition: 42%
[3]; at 3.7 µM
  growth inhibition: 38%
[3]; at 11.0 µM
  growth inhibition: 70% (active)
[3]; at 33.0 µM
  growth inhibition: 88% (active)
[3]; at 100.0 µM
  growth inhibition: 89% (active)
[4]; at 1.2 µM
  growth inhibition: 30%
[4]; at 3.7 µM
  growth inhibition: 25%
[4]; at 11.0 µM
  growth inhibition: 64%
[4]; at 33.0 µM
  growth inhibition: 98% (active)
[4]; at 100.0 µM
  growth inhibition: 98% (active)
[5]; at 1.2 µM
  growth inhibition: 18%
[5]; at 3.7 µM
  growth inhibition: -10%
[5]; [16]
  growth inhibition: 91% (active)
[5]; at 11.0 µM
  growth inhibition: 54%
[5]; at 33.0 µM
  growth inhibition: 96% (active)
[5]; [17]
  growth inhibition: 99% (active)
[5]; at 50.0 µM
  growth inhibition: 87.6% (active)
[5]; at 100.0 µM
  growth inhibition: 98% (active)
[6]; at 1.2 µM
  growth inhibition: 4%
[6]; at 3.7 µM
  growth inhibition: 12%
[6]; [16]
  growth inhibition: 51%
[6]; at 11.0 µM
  growth inhibition: 74% (active)
[6]; at 33.0 µM
  growth inhibition: 90% (active)
[6]; [17]
  growth inhibition: 99% (active)
[6]; at 50.0 µM
  growth inhibition: 88.5% (active)
[6]; at 100.0 µM
  growth inhibition: 96% (active)
[7]; at 1.2 µM
  growth inhibition: 27%
[7]; at 3.7 µM
  growth inhibition: 9%
[7]; at 11.0 µM
  growth inhibition: -5%
[7]; at 33.0 µM
  growth inhibition: 63%
[7]; at 100.0 µM
  growth inhibition: 95% (active)
[8]; [16]
  growth inhibition: -34%
[8]; [17]
  growth inhibition: 98% (active)
[8]; at 50.0 µM
  growth inhibition: 88.3% (active)
[9]; at 1.2 µM
  growth inhibition: 30%
[9]; at 3.7 µM
  growth inhibition: 28%
[9]; at 11.0 µM
  growth inhibition: 60%
[9]; at 33.0 µM
  growth inhibition: 96% (active)
[9]; at 100.0 µM
  growth inhibition: 99% (active)
[10]; [16]
  growth inhibition: 1%
[10]; [17]
  growth inhibition: 96% (active)
[10]; at 50.0 µM
  growth inhibition: 89.8% (active)
[11]; at 1.2 µM
  growth inhibition: 14%
[11]; at 3.7 µM
  growth inhibition: 28%
[11]; [16]
  growth inhibition: -12%
[11]; at 11.0 µM
  growth inhibition: 1%
[11]; at 33.0 µM
  growth inhibition: 74% (active)
[11]; [17]
  growth inhibition: 91% (active)
[11]; at 50.0 µM
  growth inhibition: 82.3% (active)
[11]; at 100.0 µM
  growth inhibition: 94% (active)
[12]; at 1.2 µM
  growth inhibition: -57%
[12]; at 3.7 µM
  growth inhibition: -83%
[12]; at 11.0 µM
  growth inhibition: 58%
[12]; at 33.0 µM
  growth inhibition: 88% (active)
[12]; at 100.0 µM
  growth inhibition: 94% (active)
[13]; at 1.2 µM
  growth inhibition: 32%
[13]; at 3.7 µM
  growth inhibition: 19%
[13]; at 11.0 µM
  growth inhibition: 54%
[13]; at 33.0 µM
  growth inhibition: 96% (active)
[13]; at 100.0 µM
  growth inhibition: 97% (active)
[14]; [16]
  growth inhibition: 24%
[14]; [17]
  growth inhibition: 99% (active)
[14]; at 50.0 µM
  growth inhibition: 91.2% (active)
[15]; at 1.2 µM
  growth inhibition: 27%
[15]; at 3.7 µM
  growth inhibition: -2%
[15]; at 11.0 µM
  growth inhibition: 52%
[15]; at 33.0 µM
  growth inhibition: 97% (active)
[15]; at 100.0 µM
  growth inhibition: 98% (active)

## Cc1c(C2=C(Br)C(=O)N(C)C2=O)c(=O)n(C)c(=O)n1C
[1]; at 1.2 µM
  growth inhibition: 11%
[1]; at 3.7 µM
  growth inhibition: 26%
[1]; at 11.0 µM
  growth inhibition: 51%
[1]; at 33.0 µM
  growth inhibition: 67%
[1]; at 100.0 µM
  growth inhibition: 87% (active)
[2]; at 1.2 µM
  growth inhibition: 4%
[2]; at 3.7 µM
  growth inhibition: 13%
[2]; at 11.0 µM
  growth inhibition: 23%
[2]; at 33.0 µM
  growth inhibition: 35%
[2]; at 100.0 µM
  growth inhibition: 73% (active)
[3]; at 1.2 µM
  growth inhibition: 0%
[3]; at 3.7 µM
  growth inhibition: -2%
[3]; at 11.0 µM
  growth inhibition: -2%
[3]; at 33.0 µM
  growth inhibition: 1%
[3]; at 100.0 µM
  growth inhibition: 3%
[4]; at 1.2 µM
  growth inhibition: -1%
[4]; at 3.7 µM
  growth inhibition: 0%
[4]; at 11.0 µM
  growth inhibition: 8%
[4]; at 33.0 µM
  growth inhibition: 23%
[4]; at 100.0 µM
  growth inhibition: 91% (active)
[5]; at 1.2 µM
  growth inhibition: 6%
[5]; at 3.7 µM
  growth inhibition: 15%
[5]; [16]
  growth inhibition: 10%
[5]; at 11.0 µM
  growth inhibition: 46%
[5]; at 33.0 µM
  growth inhibition: 78% (active)
[5]; [17]
  growth inhibition: 55%
[5]; at 50.0 µM
  growth inhibition: 81.9% (active)
[5]; at 100.0 µM
  growth inhibition: 91% (active)
[6]; at 1.2 µM
  growth inhibition: 7%
[6]; at 3.7 µM
  growth inhibition: 15%
